Measured values reported in the supplement of paper PMC4022240.
± gives the standard deviation.

Molecular target: T1, HaloTag-ATRX ADD domain (163-292)
T1 chain: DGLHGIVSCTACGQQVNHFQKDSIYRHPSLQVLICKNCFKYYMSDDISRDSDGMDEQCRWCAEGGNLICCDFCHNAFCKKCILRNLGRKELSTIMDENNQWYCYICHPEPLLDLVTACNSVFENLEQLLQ
Assay: peptide microarray binding signal (635 nm), min-max normalized on array (fraction of array maximum); higher = stronger binding
Details: peptide region: Unmod H1 variant; binder concentration: 50 nM
How it was run: (§1)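 An Axon GenePix 4000B scanned the arrays at 635 nm for signal and at 532 nm to catch misprints. Those arrays held histone 13-mer peptide–cellulose conjugates printed in triplicate on nitrocellulose with a Cy3 tracer, blocked overnight at 4°C and probed for 1 h at 4°C with biotin-labelled HaloTag reader fusions (10 nM to 1 μM) plus streptavidin-Alexa Fluor 647 or with rabbit histone antibodies (1:10,000 to 1:2,000) plus anti-rabbit Alexa 647. Each binding signal is a triplicate-spot mean intensity, scaled min-max within its library.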

Binder | peptide microarray binding signal
PKKAKAAKPKKAP [Unmod H1 variant P K K A K A A K P K K A P] | 0.009 ± 0.00089
KAAKPKKAAAKKK [Unmod H1 variant K A A K P K K A A A K K K] | 0.00972 ± 0.0014
AKAVKPKAAKPKT [Unmod H1 variant A K A V K P K A A K P K T] | 0.0116 ± 0.00013
KPKTAKPKAAKPK [Unmod H1 variant K P K T A K P K A A K P K] | 0.0113 ± 0.0004
KKAPKSPAKAKAV [Unmod H1 variant K K A P K S P A K A K A V] | 0.00658 ± 0.0021

Same assay, conditions: peptide region: Unmod H1 variant; binder concentration: 500 nM

Binder | peptide microarray binding signal
PKKAKAAKPKKAP [Unmod H1 variant P K K A K A A K P K K A P] | 0.01 ± 0.00062
KAAKPKKAAAKKK [Unmod H1 variant K A A K P K K A A A K K K] | 0.00767 ± 0.00046
AKAVKPKAAKPKT [Unmod H1 variant A K A V K P K A A K P K T] | 0.00791 ± 0.00033
KAAAASKKKPAGP [Unmod H1 variant K A A A A S K K K P A G P] | 0.0113 ± 0.0013
KPKTAKPKAAKPK [Unmod H1 variant K P K T A K P K A A K P K] | 0.00857 ± 0.00027
KKAPKSPAKAKAV [Unmod H1 variant K K A P K S P A K A K A V] | 0.00976 ± 0.00041
KAKSSAKRAGKKK [Unmod H1 variant K A K S S A K R A G K K K] | 0.016 ± 0.0011

molecular target: HaloTag-ING2 PHD (mouse Ing2 200-280); assay: as above; details: peptide region: Unmod H1 variant; binder concentration: 10 nM
How it was run: as §1

Binder | peptide microarray binding signal
PKKAKAAKPKKAP [Unmod H1 variant P K K A K A A K P K K A P] | 0.00424 ± 0.00016
KAAKPKKAAAKKK [Unmod H1 variant K A A K P K K A A A K K K] | 0.0034 ± 6.6e-05
AKAVKPKAAKPKT [Unmod H1 variant A K A V K P K A A K P K T] | 0.00304 ± 8.9e-05
KPKTAKPKAAKPK [Unmod H1 variant K P K T A K P K A A K P K] | 0.00292 ± 8.4e-05
KKAPKSPAKAKAV [Unmod H1 variant K K A P K S P A K A K A V] | 0.00412 ± 0.0002

same assay, conditions: peptide region: Unmod H1 variant; binder concentration: 100 nM

Binder | peptide microarray binding signal
PKKAKAAKPKKAP [Unmod H1 variant P K K A K A A K P K K A P] | 0.00751 ± 0.00063
KAAKPKKAAAKKK [Unmod H1 variant K A A K P K K A A A K K K] | 0.00673 ± 0.00083
AKAVKPKAAKPKT [Unmod H1 variant A K A V K P K A A K P K T] | 0.00765 ± 0.00045
KAAAASKKKPAGP [Unmod H1 variant K A A A A S K K K P A G P] | 0.003402 ± 3e-05
KPKTAKPKAAKPK [Unmod H1 variant K P K T A K P K A A K P K] | 0.00914 ± 0.00042
KKAPKSPAKAKAV [Unmod H1 variant K K A P K S P A K A K A V] | 0.00978 ± 0.00048
KAKSSAKRAGKKK [Unmod H1 variant K A K S S A K R A G K K K] | 0.00369 ± 5.6e-05

molecular target: anti-H3K4me3 antibody ab8580; assay: as above; details: peptide region: Unmod H1 variant; binder concentration: 1:2,000 dilution
How it was run: as §1

Binder | peptide microarray binding signal
PKKAKAAKPKKAP [Unmod H1 variant P K K A K A A K P K K A P] | 0.0006985 ± 6.5e-06
KAAKPKKAAAKKK [Unmod H1 variant K A A K P K K A A A K K K] | 0.0007173 ± 6.6e-06
AKAVKPKAAKPKT [Unmod H1 variant A K A V K P K A A K P K T] | 0.000774 ± 2.8e-05
KAAAASKKKPAGP [Unmod H1 variant K A A A A S K K K P A G P] | 0.000321 ± 3.3e-06
KPKTAKPKAAKPK [Unmod H1 variant K P K T A K P K A A K P K] | 0.000736
KKAPKSPAKAKAV [Unmod H1 variant K K A P K S P A K A K A V] | 0.000793 ± 4.5e-05
KAKSSAKRAGKKK [Unmod H1 variant K A K S S A K R A G K K K] | 0.00034 ± 6.1e-06

same assay, conditions: peptide region: Unmod H1 variant; binder concentration: 1:10,000 dilution

Binder | peptide microarray binding signal
PKKAKAAKPKKAP [Unmod H1 variant P K K A K A A K P K K A P] | 0.00171 ± 3.3e-05
KAAKPKKAAAKKK [Unmod H1 variant K A A K P K K A A A K K K] | 0.00143
AKAVKPKAAKPKT [Unmod H1 variant A K A V K P K A A K P K T] | 0.00137 ± 1.3e-05
KPKTAKPKAAKPK [Unmod H1 variant K P K T A K P K A A K P K] | 0.00143 ± 2.4e-05
KKAPKSPAKAKAV [Unmod H1 variant K K A P K S P A K A K A V] | 0.00154 ± 3.9e-05

molecular target: anti-H3K9me3 antibody ab8898; assay: as above; details: peptide region: Unmod H1 variant; binder concentration: 1:2,000 dilution
How it was run: as §1

Binder | peptide microarray binding signal
PKKAKAAKPKKAP [Unmod H1 variant P K K A K A A K P K K A P] | 0.000589 ± 9.4e-06
KAAKPKKAAAKKK [Unmod H1 variant K A A K P K K A A A K K K] | 0.000619 ± 2.4e-05
AKAVKPKAAKPKT [Unmod H1 variant A K A V K P K A A K P K T] | 0.000453 ± 1.3e-05
KAAAASKKKPAGP [Unmod H1 variant K A A A A S K K K P A G P] | 0.000181 ± 3.4e-06
KPKTAKPKAAKPK [Unmod H1 variant K P K T A K P K A A K P K] | 0.000529 ± 1.8e-05
KKAPKSPAKAKAV [Unmod H1 variant K K A P K S P A K A K A V] | 0.000347 ± 9.2e-06
KAKSSAKRAGKKK [Unmod H1 variant K A K S S A K R A G K K K] | 0.000227

same assay, conditions: peptide region: Unmod H1 variant; binder concentration: 1:10,000 dilution

Binder | peptide microarray binding signal
PKKAKAAKPKKAP [Unmod H1 variant P K K A K A A K P K K A P] | 0.00773 ± 0.0051
KAAKPKKAAAKKK [Unmod H1 variant K A A K P K K A A A K K K] | 0.00156 ± 6.6e-05
AKAVKPKAAKPKT [Unmod H1 variant A K A V K P K A A K P K T] | 0.000865 ± 9e-06
KPKTAKPKAAKPK [Unmod H1 variant K P K T A K P K A A K P K] | 0.0011 ± 1.1e-05
KKAPKSPAKAKAV [Unmod H1 variant K K A P K S P A K A K A V] | 0.00115 ± 2e-05

Molecular target: T1, HaloTag-ATRX ADD domain (163-292)
Assay: as above
Details: peptide region: Unmod H2A variant; binder concentration: 50 nM
How it was run: as §1

Binder | peptide microarray binding signal
QGGKARAKAKSRS [Unmod H2A variant Q G G K A R A K A K S R S] | 0.0073 ± 0.00042
QGGKARAKSKSRS [Unmod H2A variant Q G G K A R A K S K S R S] | 0.0112 ± 0.00043
SGRGKQGGKARAK [Unmod H2A variant S G R G K Q G G K A R A K] | 0.0203 ± 0.0024
QGGKARAKAKTRS [Unmod H2A variant Q G G K A R A K A K T R S] | 0.00784 ± 0.00021

Same assay, conditions: peptide region: Unmod H2A variant; binder concentration: 500 nM

Binder | peptide microarray binding signal
QGGKARAKAKSRS [Unmod H2A variant Q G G K A R A K A K S R S] | 0.0168 ± 0.0004
QGGKARAKSKSRS [Unmod H2A variant Q G G K A R A K S K S R S] | 0.0328 ± 0.0016
SGRGKQGGKARAK [Unmod H2A variant S G R G K Q G G K A R A K] | 0.0194 ± 0.0069
QGGKARAKAKTRS [Unmod H2A variant Q G G K A R A K A K T R S] | 0.0153 ± 0.0011

molecular target: HaloTag-ING2 PHD (mouse Ing2 200-280); assay: as above; details: peptide region: Unmod H2A variant; binder concentration: 10 nM
How it was run: as §1

Binder | peptide microarray binding signal
QGGKARAKAKSRS [Unmod H2A variant Q G G K A R A K A K S R S] | 0.002507 ± 1.4e-05
QGGKARAKSKSRS [Unmod H2A variant Q G G K A R A K S K S R S] | 0.00824 ± 9.4e-05
SGRGKQGGKARAK [Unmod H2A variant S G R G K Q G G K A R A K] | 0.0104 ± 0.00068
QGGKARAKAKTRS [Unmod H2A variant Q G G K A R A K A K T R S] | 0.00298 ± 0.00012

same assay, conditions: peptide region: Unmod H2A variant; binder concentration: 100 nM

Binder | peptide microarray binding signal
QGGKARAKAKSRS [Unmod H2A variant Q G G K A R A K A K S R S] | 0.00758 ± 0.0021
QGGKARAKSKSRS [Unmod H2A variant Q G G K A R A K S K S R S] | 0.0201 ± 0.0027
SGRGKQGGKARAK [Unmod H2A variant S G R G K Q G G K A R A K] | 0.0167 ± 0.00073
QGGKARAKAKTRS [Unmod H2A variant Q G G K A R A K A K T R S] | 0.00496 ± 0.00036

molecular target: anti-H3K4me3 antibody ab8580; assay: as above; details: peptide region: Unmod H2A variant; binder concentration: 1:2,000 dilution
How it was run: as §1

Binder | peptide microarray binding signal
QGGKARAKAKSRS [Unmod H2A variant Q G G K A R A K A K S R S] | 0.00164 ± 0.00013
QGGKARAKSKSRS [Unmod H2A variant Q G G K A R A K S K S R S] | 0.00194 ± 0.00036
SGRGKQGGKARAK [Unmod H2A variant S G R G K Q G G K A R A K] | 0.000151 ± 1.7e-06
QGGKARAKAKTRS [Unmod H2A variant Q G G K A R A K A K T R S] | 0.00125 ± 0.00024

same assay, conditions: peptide region: Unmod H2A variant; binder concentration: 1:10,000 dilution

Binder | peptide microarray binding signal
QGGKARAKAKSRS [Unmod H2A variant Q G G K A R A K A K S R S] | 0.001027 ± 1e-05
QGGKARAKSKSRS [Unmod H2A variant Q G G K A R A K S K S R S] | 0.00143 ± 2.4e-05
SGRGKQGGKARAK [Unmod H2A variant S G R G K Q G G K A R A K] | 0.00337 ± 0.0001
QGGKARAKAKTRS [Unmod H2A variant Q G G K A R A K A K T R S] | 0.000685 ± 7.2e-06

molecular target: anti-H3K9me3 antibody ab8898; assay: as above; details: peptide region: Unmod H2A variant; binder concentration: 1:2,000 dilution
How it was run: as §1

Binder | peptide microarray binding signal
QGGKARAKAKSRS [Unmod H2A variant Q G G K A R A K A K S R S] | 0.000302 ± 3.1e-06
QGGKARAKSKSRS [Unmod H2A variant Q G G K A R A K S K S R S] | 0.000574 ± 1.1e-05
SGRGKQGGKARAK [Unmod H2A variant S G R G K Q G G K A R A K] | 0.00112 ± 1.7e-05
QGGKARAKAKTRS [Unmod H2A variant Q G G K A R A K A K T R S] | 0.000408 ± 1.4e-05

same assay, conditions: peptide region: Unmod H2A variant; binder concentration: 1:10,000 dilution

Binder | peptide microarray binding signal
QGGKARAKAKSRS [Unmod H2A variant Q G G K A R A K A K S R S] | 0.000404 ± 4.4e-06
QGGKARAKSKSRS [Unmod H2A variant Q G G K A R A K S K S R S] | 0.000807 ± 1.5e-05
SGRGKQGGKARAK [Unmod H2A variant S G R G K Q G G K A R A K] | 0.00133
QGGKARAKAKTRS [Unmod H2A variant Q G G K A R A K A K T R S] | 0.000404 ± 4.4e-06
